Values joined by “and” are separate entries in the source; they are usually repeats but may differ in a detail not shown here. Equal entries are not always repeated. Inconclusive results are not listed. Values without a mark were called inactive. Active and inactive are the calls of the source. Calls follow the shape of the dose curve; as a rule, active = well fitted curve in the direction sought with a large enough effect; inconclusive = small, poorly fitted or top-dose-only effect, or another doubt; inactive = no such curve, though single readings can be large or run the other way.
experiment: qHTS Assay for Identifying Gametocytocidal Compounds (AID 743244);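 as to max response: actives lower the fluorescent signal which means gametocytes are killed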; details: P. falciparum 3D7 stage III-V gametocytes, alamarBlue, 72 h; max response: active compounds read low
Method in brief: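 Stage III-V P. falciparum 3D7 gametocytes, 20,000 per well, were exposed to compounds for 72 h at 37C, 5% CO2. AlamarBlue was then added for 24 h and viability was read as fluorescence at Ex 525/Em 598 nm.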
% is scaled to controls: 0 for no effect and ±100 for the full control effect; potency is read from the fitted curve at half-maximal effect.

Compared with N[C@@H](CC(=O)O)C(=O)O, CN(C)C(N)=NCCC[C@H](N)C(=O)O is lower in max response: 20.5% for the first, -2.52% for the second.

Going from N=c1ccn2c(n1)O[C@H]1[C@H](O)[C@@H](CO)O[C@H]12 to CNC(=O)[C@H]1O[C@@H](n2cnc3c(NCc4ccc(N)cc4)ncnc32)[C@H](O)[C@@H]1O, the max response falls from 8.89% to 6.14%.

Going from CCCCCCCCCCCCCCCC(=O)OC(CC(=O)O)C[N+](C)(C)C (stereo not given) to CCCCCCCCCCCCCCCC(=O)NCC(COP(=O)([O-])OCC[N+](C)(C)C)OCC (stereo not given), the max response rises from -5.64% to 1.33%.

First: NC(=O)C1=CN(C2OC(COP(=O)(O)OP(=O)(O)OC[C@H]3O[C@@H](n4cnc5c(N)ncnc54)[C@H](OP(=O)(O)O)[C@@H]3O)C(O)C2O)C=CC1 (stereo not given in full)
Second: Nc1nc(Cl)nc2c1ncn2[C@@H]1O[C@H](COP(=O)(O)OP(=O)(O)OP(=O)(O)O)[C@@H](O)[C@H]1O
The max response of the first is lower: -6.13% for the first, 20.1% for the second.

Compared with N#C/C(=C\c1c[nH]c2ccccc12)C(=O)c1ccc(O)c(O)c1, O=C(c1cc(O)c(O)c([N+](=O)[O-])c1)c1ccccc1F is higher in max response: -1.71% for the first, 18.1% for the second.

First: Cn1c(=O)c2[nH]c(-c3ccccc3)nc2n(C)c1=O
Second: Cn1ncc(S(=O)(=O)Cc2ccccc2)c(Br)c1=O
The max response of the first is lower: 16.2% for the first, 25.3% for the second.

Compared with CN(C)c1nc(N)c(C(=O)N=C(N)N)nc1Cl, Cc1cc(NC(=O)Nc2ccc3c(ccn3C)c2)sn1 is higher in max response: 11% for the first, 24.1% for the second.

Going from O=C(O)CC1CCCc2ccccc2C1O (stereo not given) to CN1C2CCC1CC(OC(=O)C(O)c1ccccc1)C2 (stereo not given), the max response rises from 12.4% to 30%.

Compared with C[C@@H](CN1CCC(Cc2ccccc2)CC1)[C@@H](O)c1ccc(O)cc1, O=C(O)c1cc([N+](=O)[O-])ccc1NCCCc1ccccc1 is lower in max response: 31% for the first, 5.5% for the second.

Going from Ic1ccc(N2CCN(Cc3c[nH]c4ncccc34)CC2)cc1 to O=C(c1ccc(Cl)cc1)N1CCN(c2ccc([N+](=O)[O-])c3ncccc23)CC1, the max response falls from 5.54% to -0.851%.

Going from COc1ccccc1N1CCN(CCCCNS(=O)(=O)c2cccc3c(N(C)C)cccc23)CC1 to CN1CCc2ccccc2Cc2[nH]c3ccccc3c2CC1, the max response falls from 10.4% to -0.861%.

Going from CC(=O)SCC[N+](C)(C)C to C[N+](C)(CCCCCC[N+](C)(C)CCCN1C(=O)c2cccc3cccc(c23)C1=O)CCCN1C(=O)c2cccc3cccc(c23)C1=O, the max response falls from 9.88% to -6.11%.

First: CO/S(=N\S(=O)(=O)c1ccc(Cl)cc1)c1ccc([N+](=O)[O-])cc1 (stereo not given)
Second: Cn1cc(C2=C(c3ccc(Cl)cc3Cl)C(=O)NC2=O)c2ccccc21
The max response of the first is higher: 19.6% for the first, 6.65% for the second.

Going from CC(C)NC[C@@H](O)c1ccc(O)c(O)c1 to CCCCCCCCc1ccc(-c2ccc(C(=O)O)cc2)cc1, the max response falls from 19.2% to 11.5%.

Going from O=C1O/C(=C/Br)CCC1c1cccc2ccccc12 (stereo not given) to CSc1nc(N)c2ncn([C@@H]3O[C@H](COP(=O)(O)OP(=O)(O)OP(=O)(O)O)[C@@H](O)[C@H]3O)c2n1, the max response rises from 7.23% to 11.9%.

For Cc1ccc(S(=O)(=O)/C=C/C#N)cc1, the Potency was 3550 nM (active).
With CCCC1(C)C(C#N)(C#N)C1(C#N)C#N the Potency was 2240 nM (active).
With Cc1cc(NC2CCCCC2)nc(-n2nc(C)cc2C)n1 the Potency was 1180 nM (active).

In the case of CCC1C(=O)OCC1Cc1cncn1C (stereo not given), the max response is reported as -1.02% and -1.03% and -9.17%.
With CC(N)C(=O)OC(C)(C)Cc1ccc(Cl)cc1 (stereo not given) the max response was 11% and 11.7%.

— PubChem BioAssay (NCATS)
